Experimental findings from PubChem BioAssay (NCI) are described below.

The structures appear in SMILES notation. The panel holds about 83,000 compounds, 20% with a hit somewhere; the sample as a whole holds those more often.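 96-well plates, one dose, 48 hours. Percent growth reported; active if below 10.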 A number with no mark means an inactive call. The source made the active and inactive calls.

The assay has as its system HL-60(TB) leukemia. In words: NCI-60 one-dose screen, 48 h (100 = growth as untreated, 0 = no growth, -100 = all killed). The following applies: 10 µM unless noted.
For the molecule `O=C(CNc1nc(-c2ccccc2)cs1)Nc1ccc(Cl)cc1[N+](=O)[O-]`, the growth was -15.1% (active).

On to `CCOC(=O)C1=C(N)N(c2ccccc2)C2=C(C(=O)CC(C)(C)C2)C1c1ccccc1Cl` (stereo not drawn), for which the growth was -23% (active).

For `COC(=O)c1ccc(-c2c(-c3ccccc3)c(F)c3oc(C(=O)OC)c(N)c3c2-c2ccccc2)cc1`, the growth is 105%.

In the case of `CC1(C)[C@@H](NCO)CC[C@]2(C)[C@H]3C(=O)C=C4[C@@H]5C[C@](C)(CO)CC[C@]5(C)CC[C@@]4(C)[C@]3(C)CC[C@@H]12`, the growth is 58.2%.

For the molecule `Cc1ccc(/C=C/c2n(Cc3ccc4ccccc4c3)c3ccccc3[n+]2Cc2ccc3ccccc3c2)cc1`, the growth was -45.5% (active).

As for `N#Cc1c(-c2cccc(Cl)c2Cl)cc(-c2ccc3ccccc3c2)[nH]c1=O`, the growth is 83.8%.

Consider `COc1c2c(c(Br)c3c1C(CCc1ccccc1)N(C)CC3)OCO2` (stereo not drawn), for which the growth is 14.1%.

For `COc1cc(-c2ccc(/C=N/NC(=O)c3[nH]c4ccc(Br)cc4c3-c3ccccc3)s2)cc(OC)c1OC`, the growth is 99%.

For the molecule `O=C1Nc2cc(-c3ccc(NS(=O)(=O)c4ccc(F)c(Cl)c4)cc3)ccc2/C1=C/c1ccc[nH]1`, the growth was 46.9%.

For `CONC[C@]1(C)C=C2C(=O)[C@](C)(O)C3(CC3)C(C)=C2[C@H]1O`, the growth is -29.3% (active).

As to `COc1ccc2[nH]c(O)c(N=Nc3nc(-c4ccc(Br)cc4)cs3)c2c1`, the growth was 73.5%.

Take `OC1CCC(Cn2c(C(F)(F)F)cc3c(Cl)ncnc32)CC1` (stereo not drawn): the growth was -37.5% (active).

With `C#C[C@]1(O)CC[C@H]2[C@@H]3CC=C4c5sc(-c6ccc(O)c(O)c6)nc5CC[C@]4(C)[C@H]3CC[C@@]21C`, the growth was -54.1% (active).

With `C=C1CCC2C3(C)COC(c4cccs4)OC3CCC2(C)C1CC(Sc1ccccc1)C1=CCOC1=O` (stereo not drawn), the growth was 19.4%.

As for `COc1ccc(-c2ccnc(SCc3cc4cc(OC)ccc4[nH]c3=O)n2)cc1`, the growth is -8.43% (active).

As to `N#CC1=C(c2cccs2)Nc2c(c(-c3ccccc3)nn2-c2ccccc2)C12C(=O)Nc1ccc(Cl)cc12` (stereo not drawn), the growth was -4.48% (active).

`COc1ccc(-c2nc(SC(C)C)nc(NCCc3c[nH]c4ccccc34)c2C#N)cc1`: the growth is 31.6%.

For the molecule `COc1cc(CNC(=O)/C=C/c2ccc3c(c2)OCO3)ccc1OCc1cn(-c2cccc(C(F)(F)F)c2)nn1`, the growth is 69.7%.

Take `CCCSc1nc(NC2CC2)c(C#N)c(-c2ccc(OC)cc2)n1`: the growth is 81%.

With `O=C1c2ccccc2C(=O)c2c1c(C(=O)c1ccc(Cl)cc1)n1c2ccc2c3ccccc3ccc21`, the growth is 109%.

In the case of `O=C(c1ccc(Cl)cc1)C1[C@H](c2ccc(Br)cc2)[C@@H](c2ccccc2)NC12C(=O)Nc1ccc(Cl)cc12` (stereo partly drawn), the growth is -45.2% (active).

Consider `CCC1(OC(=O)c2ccccc2SSCCOC(=O)CCCCC2SCC3NC(=O)NC32)C(=O)OCc2c1cc1n(c2=O)Cc2cc3ccccc3nc2-1` (stereo not drawn), for which the growth was 76.7%.

Regarding `COc1ccc2ncc(C#Cc3cncc(C(=O)Nc4ccc(CN5CCN(C)CC5)c(C(F)(F)F)c4)c3)n2n1`, the growth was -60.2% (active).

For `NS(=O)(=O)c1cccc(Nc2nc(SCC(=O)c3ccc(F)cc3)nc3ccccc23)c1`, the growth is 6.93% (active).

On to `COC(=O)c1c(C(=O)OC)c2n(c1C)[C@@H]([C@@H](C)[C@H]1CC[C@H]3[C@@H]4CCC5=CC(=O)CC[C@]5(C)[C@H]4CC[C@]13C)SC2`, for which the growth was 7% (active).

Take `Cc1cc(=O)oc2cc(OCCCOc3ccc(/C=C/C(=O)Nc4ccccc4N)cc3)ccc12`: the growth was 1.53% (active).

`CCC(=O)c1c2c(c3ccc4c5ccccc5ccc4n13)C(=O)c1ccccc1C2=O`: the growth is 90.1%.

For `O=C1c2c(c3c4cc(F)ccc4oc3c3[nH]c4ccc(Br)cc4c23)C(=O)N1O`, the growth is 16.9%.

With `COc1ccc2c(c1)C(=N/N=C(\C)c1ccc(OC)c(S(N)(=O)=O)c1)C(=O)N2`, the growth is 91.7%.

Regarding `CC(=O)Nc1ccc(-n2cnc3cc(-c4ccc(O)cc4)ccc32)cc1F`, the growth is -10.2% (active).

In the case of `COc1cc(/C=C/C(=O)c2ccc(S(=O)(=O)NCCNc3nc(Nc4ccc(F)cc4)nc(N(C)C)n3)cc2)cc(OC)c1OC`, the growth is -4.97% (active).

With `O=C1NC(=O)/C(=C/c2ccccc2OCc2cc3ccccc3nc2Cl)S1`, the growth is 99%.

Turning to `CC(=O)Oc1ccccc1C(=O)[Se]C(=NC1CCCCC1)NC1CCCCC1`, the growth is -17.5% (active).
